From PubChem BioAssay AID777 (Sanford-Burnham Center for Chemical Genomics, 2007)
Hit rate of the full screen: of about 96,000 compounds, about 19,000 (20%) were called active.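 Rule for the calls: active = blocking of liver enzyme CYP2C9 beyond about 50% at 5 µM (limit read from the data); inactive = the rest.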 Not all results are given here.

Target: Cytochrome P450 2C9 (Homo sapiens) (UniProt P11712)
Test: blockers of cytochrome P450 2C9 activity – biochemical, luminescence, ADME assay, primary screen (AID 777)
Details: CYP2C9 Supersomes, luciferin-H conversion, at 5 µM, hits give high values

Chain of Cytochrome P450 2C9 (Homo sapiens) (P11712 whole entry, looked up): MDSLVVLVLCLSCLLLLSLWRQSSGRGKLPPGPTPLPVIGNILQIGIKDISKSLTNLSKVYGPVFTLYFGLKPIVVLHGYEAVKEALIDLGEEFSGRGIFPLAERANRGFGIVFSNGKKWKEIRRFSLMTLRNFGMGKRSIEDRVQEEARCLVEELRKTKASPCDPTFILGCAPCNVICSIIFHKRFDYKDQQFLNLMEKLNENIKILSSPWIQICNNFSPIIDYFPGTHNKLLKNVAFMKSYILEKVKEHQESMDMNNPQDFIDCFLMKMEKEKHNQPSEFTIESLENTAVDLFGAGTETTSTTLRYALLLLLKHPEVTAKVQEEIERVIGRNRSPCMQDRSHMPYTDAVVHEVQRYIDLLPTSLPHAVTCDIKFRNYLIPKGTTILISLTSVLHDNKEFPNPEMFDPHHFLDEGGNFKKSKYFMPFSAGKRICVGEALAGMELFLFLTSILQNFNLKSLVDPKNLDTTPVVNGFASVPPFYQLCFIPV

inhibition, active:
O=C(Nc1ccn(Cc2ccc(F)cc2)n1)c1ccncc1 92.9%
O=C(CSCc1ccc(Br)cc1)Nc1ccc(S(=O)(=O)N2CCCCCC2)cc1 56.5%
Cc1nc2c(C(=O)NCc3ccc4c(c3)OCO4)c[nH]n2c(=O)c1Cc1ccccc1F 93.4%
O=S(=O)(c1ccc(F)cc1)n1ccc(-c2cnc(-c3ccccc3)s2)n1 53.9%
CC(=O)c1cccc(NC(=O)C2CCCN2S(=O)(=O)c2cccc3nsnc23)c1 (stereo not drawn) 92.8%
CC(=O)Nc1cccc(NC(=O)c2c(-c3ccccc3)noc2C)c1 74.3%
CCCOC(=O)c1[nH]c2c(c1C)C(=O)CC(c1cccs1)C2 (stereo not drawn) 72.3%
N/C(=N\c1nc2ccccc2o1)NC(=O)C(Cc1ccccc1)N1C(=O)c2ccccc2C1=O (stereo not drawn) 89.2%
O=C(CCN1c2ccccc2Sc2ccccc21)Nc1ccccc1 95.4%
CCOc1ccc(CN(Cc2ccco2)C(c2cccs2)c2nnnn2C(C)(C)C)cc1 (stereo not drawn) 77.2%
COc1ccc(CCNC(=O)CSc2nnc(-c3cccc(F)c3)o2)cc1OC 81.2%
COc1ccc2c(c1)CCc1c(C(=O)N3CCc4ccccc4C3)noc1-2 73.7%

inhibition, inactive:
CN(C(=O)c1ccccn1)c1nnc(-c2ccccn2)s1 2.1%
COC(=O)CN(C(=S)Nc1ccc(Cl)cc1)C1CC(=O)N(c2ccc(OC)cc2)C1=O (stereo not drawn) 43.6%
Cc1nnc(NC(=O)CCCOc2ccccc2)s1 -8.5%
C/C(CC(O)(/C=N/O)c1ccccc1)=N\O (stereo not drawn) -33%
C/C(=C(\C#N)C(=O)NCCCN1CCOCC1)N(C)C -16.4%
CS(=O)(=O)Nc1ccc(C(=O)N2CCCC2)cc1 17.2%
O=C(c1ccccc1-c1ccccc1)N1CCOCC1 5%
O=C1c2oc3ccccc3c(=O)c2C(c2cccc(O)c2)N1c1ccccn1 (stereo not drawn) 4.2%
Nc1nnc(C2CCCC2)s1 7.5%
O=C1CC(Sc2ncn[nH]2)C(=O)N1c1ccccc1 (stereo not drawn) -21.9%
CCCCn1c(=S)[nH]c2ncccc2c1=O 13.8%
O=C(NC1CCC(O)CC1)c1ccc(S(=O)(=O)NCc2ccco2)cc1 (stereo not drawn) 5%
Cc1ccc(Oc2nc3ccccc3n3c(C)nnc23)cc1 13.5%
CCOc1ccc(OCc2ccc(C(=O)Nc3cccc(C)n3)o2)cc1 40.9%
CN(Cc1nc2ccccc2c(=O)[nH]1)Cc1cc(=O)oc2ccc3ccccc3c12 34.3%
Cc1ccc(CS(=O)(=O)CCC(=O)NC2CC2)cc1 -3.7%
Cc1cc(C)n(-c2ccc(Cl)c(C(=O)O)n2)n1 -21%
CC(=O)C1C(c2cccc(Oc3ccccc3)c2)NC(=O)NC1(O)C(F)(F)F (stereo not drawn) 0.7%
Cc1ccc(SCC(=O)NC(=O)NCc2ccco2)c(C)c1 30%
O=C1c2ccccc2C(=O)N1c1ccccc1S(=O)C(F)(F)F (stereo not drawn) -4%
CSc1ccc(C#N)cc1NC(=O)c1cccc(Cl)c1 18.2%
O=C(Nc1ccc(Cl)cn1)c1cnn2cccnc12 11.4%
C=CCn1c(CC(=O)Nc2cccc(OC)c2)nnc1SCC(=O)NC1CCCCC1 10%
COc1ccc(Cc2nnc(SC)[nH]c2=O)cc1 37.8%
CC1(C)CC(O)C(CCC(O)c2ccccc2)C(C)(C)N1 (stereo not drawn) -1.7%
Cc1nc(C)c(-c2csc(NCCc3ccccc3)n2)s1 39%
O=C(Nc1cccc2ncccc12)c1ccc(-c2ccc(Cl)cc2Cl)o1 5.6%
c1cnn(-c2cc(N3CCOCC3)ncn2)c1 -3.4%
COc1ccccc1NC(=O)COc1ccc(C(=O)OCC(=O)N(C(C)C)C(C)C)cc1OC 37.6%
COc1ccc(NS(=O)(=O)c2ccc(NC(C)=O)cc2)cc1OC -8.7%
O=C1CSC(c2ccccc2)N1c1nc(-c2ccc(Cl)cc2Cl)cs1 (stereo not drawn) 21.8%
CCc1c(C)[nH]c(=S)c(C#N)c1C 16%
Cc1ccc(NC(=O)c2ccc(CSc3ncnc4nc[nH]c34)cc2)c(C)c1 -76.5%
CCc1ccccc1NC(=O)/C(=C/c1ccccc1)c1ccccc1 16.4%
CCNc1nc(N)nc(-c2cc(Cl)ccc2OC)n1 -0.8%
O=C(NCCCCCCCCCNC(=O)C(F)(F)F)C(F)(F)F 11.2%
CC(=O)Nc1cc2ccc(OC(C)=O)cc2oc1=O -29.1%
O=C(c1ccccc1)c1cccn1CC(=O)N1CCN(c2ccc(F)cc2)CC1 -62.9%
Cn1cc(S(=O)(=O)N2CCN(c3ccc(F)cc3)CC2)c(=O)n(C)c1=O -8.1%
N#C/C=C\Oc1ccc(Cl)cc1N -10.4%
Cc1ccc(-n2ncc3c2ncn2nc(-c4ccco4)nc32)c(C)c1 0.2%
CC(C)C(C)NC(=O)COc1ncnc2ccccc12 (stereo not drawn) 14.1%
Cc1cc(C)n(-c2cc(Oc3ccccc3)ncn2)n1 21.8%
COc1ccc(CNC2CCCCC2)cc1 2.3%
Cc1cc([N+](=O)[O-])ccc1NCc1cccc([N+](=O)[O-])c1 -1.6%
CC(=O)c1cnc(SCCN2C(=O)c3ccccc3C2=O)nc1C 13.5%
CCCCN1C(=O)/C(=C2/C=CC=CN2C)SC1=S -5%
CCOC(=O)c1c(NC(=O)CSc2nnc(Cc3csc(N)n3)n2C)sc(C)c1C 30.2%
CC(Oc1ccc(Cl)cc1Cl)C(=O)/C=C/N(C)C (stereo not drawn) 23%
Cc1cc(=O)[nH]c(SCC(N)=O)c1C#N 1.6%
O=C(NCC1CCCO1)/C(=C\c1ccco1)NC(=O)c1ccccc1 (stereo not drawn) -18.8%
